POLI inh – DNA polymerase iota (human) inhibition; AID 588590; Potency, µM (doses to about 115 µM), for the others: at the highest dose activity, negative = inhibition, usual class: inhibitors; Pol iota fluorescent replication assay, 10 min; Q9UNA4; actives 1% (n = 390,000)
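Pol iota at 10 nM preincubated 15 min with compounds at room temperature; reaction started with fluorescent substrate, 50 nM final. Fluorescence read kinetically at 0 and 10 min; buffer-only wells as negative control.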
GLS inhibitor – glutaminase GLS (human) inhibition; O94925; GLS enzymatic activity, qHTS titration; Potency, µM (titrated, usually from 45.5 µM), for the others: at the top dose activity change, negative = inhibition, most hits filed as inhibitors; actives 0.21% (n = 410,000); AID 624170; further: on the % scale 0 is the no-effect control and ±100 the full control effect
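Coupled fluorescence readout: glutamate oxidase/HRP/Amplex Red detect glutamate formed by hKGA from L-glutamine (1 mM solution added). Buffer 45 mM KH2PO4 pH 8.2, 0.02% Tween-20; reads at t0 and 30 min RT.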
POLB inh – blocks human DNA polymerase beta activity. Pol beta primer extension/strand displacement, fluorescence kinetic. Potency, µM (highest dose often 114 µM), without a hit: at the highest dose activity change, negative = inhibition, actives largely listed as inhibitors. actives 1.3% (n = 340,000). AID 485314; further: on the % scale 0 is the no-effect control and ±100 the full control effect
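Human Pol beta at 10 nM; strand-displacement substrate 50 nM final. Compound exposure 15 min at room temperature before start, reaction 10 min at room temperature.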
Pol eta inh – DNA polymerase eta (human) inhibition; Q9Y253; recombinant Pol eta, fluorescent DNA replication assay; Potency, µM (series often up to 114 µM), for inactives: at the highest dose activity change, negative = inhibition, most hits filed as inhibitors; actives 1.2% (n = 390,000); further: on the % scale 0 is the no-effect control and ±100 the full control effect
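Pol eta (10 nM) was preincubated with compounds for 15 min at room temperature, after which fluorescent replication substrate (50 nM final) was added to start the reaction. Fluorescence was read kinetically at 0 and 10 min.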
POLK inh – blocks human DNA polymerase kappa activity | purified Pol kappa, fluorescent DNA synthesis assay, 10 min | Potency, µM (highest dose often 107 µM), for inactives: top-dose activity, negative = inhibition, most hits filed as inhibitors | Q9UBT6 | actives 0.53% (n = 400,000); further: on the % scale 0 is the no-effect control and ±100 the full control effect
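First, compounds were pin-transferred onto 10 nM Pol kappa. After 15 min at room temperature, substrate was added to 50 nM final. Fluorescence was then measured kinetically at 0 and 10 min.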
APE1 inh – APE1 (human) endonuclease inhibition; P27695; recombinant APE1, TAMRA/BHQ-2 abasic DNA cleavage fluorescence; Potency, µM (doses to about 65.8 µM), inactives show at the highest dose activity change, negative = inhibition, usual class: inhibitors; actives 0.35% (n = 350,000);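 further: plate controls were vehicle for no effect and reference inhibitor for full effect; nearly all actives have a fitted effect of over 55% in size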
Target sequence (P27695 whole entry, looked up): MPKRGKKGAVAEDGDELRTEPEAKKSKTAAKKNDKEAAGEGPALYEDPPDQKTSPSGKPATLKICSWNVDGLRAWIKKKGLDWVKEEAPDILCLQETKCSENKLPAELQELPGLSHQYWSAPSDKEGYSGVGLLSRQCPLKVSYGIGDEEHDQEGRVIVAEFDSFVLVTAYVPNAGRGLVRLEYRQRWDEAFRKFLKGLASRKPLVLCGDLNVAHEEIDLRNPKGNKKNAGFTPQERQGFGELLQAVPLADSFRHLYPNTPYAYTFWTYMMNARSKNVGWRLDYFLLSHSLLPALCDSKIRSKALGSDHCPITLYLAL
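Endonuclease cleavage of a quenched abasic-site DNA duplex (50 nM) by APE1 (0.75 nM) was tracked by TAMRA dequenching. Compounds were preincubated with enzyme 15 min at room temperature; data normalized to buffer-only and DMSO wells plus NSC13755 control.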
Active calls of the source: *; ? = inconclusive; · = not tested or not shown; ! = repeats disagree; [ ] = another dose, or the depositor's remark. In the library only some 2.4% were active in any assay of this set; here they are far more common. The call rests on the fitted dose curve; in most records, active means well fitted curve in the direction sought with a large enough effect; inconclusive means small, poorly fitted or top-dose-only effect, or another doubt; inactive means no such curve, though single readings can be large; an effect the other way counts as inactive or inconclusive. Potency means the concentration at half of the fitted maximal effect.

SMILES	POLI inh	GLS inhibitor	POLB inh	Pol eta inh	POLK inh	APE1 inh
CC(C(=O)NCc1ccccn1)c1ccc([N+](=O)[O-])cc1 (stereo unspecified)	12.2%	5.0%	0.8%	1.0%	-8.5%	-1.2%
O=C1C[C@@H](c2ccc(O)c(O)c2)Oc2cc(O[C@H]3O[C@@H](CO)[C@H](O)[C@@H](O)[C@@H]3O)cc(O)c21	·	·	·	·	21.2µM*	?
COc1ccc(NC(=O)CN(C)C(=O)c2cc(-c3ccccc3)nc3ccccc23)cc1	0.6%	0.5%	·	-14.1%	-8.7%	-12.1%
C=CCn1c(N)c(C(=O)NCc2ccco2)sc1=S	-7.9%[58.9 µM]	-5.6%	-7.2%	-15.4%	-12.1%	-1.1%
Cc1[nH][nH]c(=O)c1C(c1c(C)[nH][nH]c1=O)c1cn(C)c2ccccc12	2.51µM*	-20.0%	0.2%	-17.6%	-7.4%	-2.2%
Cc1cccc(N2CC(C(=O)Nc3nnc(SCC(=O)NCC4CCCO4)s3)CC2=O)c1 (stereo unspecified)	?	-3.5%	-15.1%	20µM*	?	-7.2%
CC1(c2nnc(-c3cccc(Cl)c3)o2)CC(c2ccccc2Br)=NO1 (stereo unspecified)	-12.1%	3.3%	-14.9%	-17.6%	0.6%	-12.4%
CC(C(=O)OCC(=O)Nc1cccc(S(=O)(=O)N(C)C)c1)N1C(=O)c2ccccc2C1=O (stereo unspecified)	28.7%	?	-17.3%	-23.2%	7.2%	-2.5%
COc1cc(-c2nnc(SCC3(c4ccccc4)OCCO3)o2)cc(OC)c1OC	-0.1%	7.8%	7.9%	-5.4%	-4.6%	-2.7%
CCN(CC)CCn1c(NCc2cccc(OC)c2OC)nc2ccccc21	-5.8%	24.8%	24.7%	1.1%	-0.4%	10.6%
CC(=O)N1Cc2ccccc2CC1C(=O)OCC(=O)c1c(N)n(C)c(=O)n(C)c1=O (stereo unspecified)	0.2%	6.9%	·	?	-21.9%	-7.9%
CCn1c(SCC(=O)Nc2nccc(C)n2)nc2ccccc21	?	-2.1%	79.4µM*	-21.5%	-4.5%	-1.9%
COCCCNC(=O)/C=C/c1ccc(Cl)cc1Cl	8.9%	4.6%	21.5%	-11.4%	0.7%	2.2%
FC(F)(F)c1nc2ccccc2n2c(-c3ccc(Cl)cc3Cl)nnc12	-3.0%	10.5%	81.2%	-5.2%	-16.1%	0.8%
NCCc1nnc(SCC(=O)Nc2cccc(Cl)c2)o1	39.8µM*	7.8%	25.1%	-10.2%	?	40.8%
COC(=O)C(C)N1C(=O)S/C(=C/c2cc(C)n(-c3ccccn3)c2C)C1=O (stereo unspecified)	-4.8%	1.4%	3.9%	-10.7%	-0.3%	1.2%
CC(=C\C(=O)O)/C(=C/c1ccco1)C(=O)O	?	-8.6%	?	?	?	?
O=C(CSc1nc2c(oc3ccccc32)c(=O)[nH]1)Nc1cccc(Cl)c1	?	9.7%	70.8µM*	-12.7%	-34.1%	·
CC(=O)n1cc(/C=N/NC(=O)c2sc(C)nc2C)c2ccccc21	11.2µM*	-0.9%	17.8µM*	-11.9%	?	-3.2%
c1ccc(-c2nn3c(Cn4nnc5ccccc54)nnc3s2)nc1	?	-8.8%	17.8µM*	79.4µM*	?	-2.2%
O=C(O)CCC(=O)Nc1ccc(Cc2ccc(NC(=O)CCC(=O)O)c(O)c2)cc1O	?	1.41µM*	-0.2%	15.8µM*	-40.7%	-7.6%
CC(Sc1nnc(-c2ccc(O)cc2)o1)C(=O)Nc1cccc2ccccc12 (stereo unspecified)	-2.5%	-16.1%	13.4%	-16.4%	-5.4%	-1.2%
Cc1cccc2c1-c1sc(C(=O)Nc3cccc([N+](=O)[O-])c3C)cc1CO2	6.9%	1.9%	0.199µM*	-6.4%	-8.8%	-0.6%
COc1ccc(C(=O)COC(=O)c2ccc3c(c2)OCCO3)c(OC)c1	?	-14.3%	·	?	-26.5%	15.0%
CCOC(=O)c1sc(N2C(=O)c3oc4ccccc4c(=O)c3C2c2ccc(C(C)(C)C)cc2)nc1C (stereo unspecified)	2.0%	1.2%	10.7%	-6.4%	-3.3%	·
SMILES	POLI inh	GLS inhibitor	POLB inh	Pol eta inh	POLK inh	APE1 inh
O=C(CCl)c1ccc2[nH]c(=O)oc2c1	?	1.1%	-20.6%	44.7µM*	-22.8%	-1.2%
O=C1C(=Cc2ccc(Br)o2)C(=O)c2ccccc21	1.12µM*	143.5%	1.41µM*	0.794µM*	?	8.91µM*
C#CCN1C(=O)S/C(=C/C=C/c2ccc(N(C)C)cc2)C1=O	79.4µM*	11.4%	1.5%	-18.6%	-18.7%	?
O=C1N=C(N2CCC(Cc3ccccc3)CC2)S/C1=C/c1cn[nH]c1-c1ccccc1	10.3%	-2.5%	43.4%	-7.4%	-25.3%	5.3%
O=C(Cn1c(=O)oc2cc(S(=O)(=O)NCc3ccccc3)ccc21)NCc1ccc(F)cc1	21.8%	-4.0%	56.2µM*	-17.1%	0.9%	·
O=C1/C(=C/c2ccco2)Cc2ccccc21	?	21.4%	?	-4.3%	?	-8.5%
O=C(NN1C(=O)NC2(CCCCC2)C1=O)c1ccc(-c2ccccc2Cl)o1	5.8%	4.8%	·	-13.8%	-7.2%	37.7%
O=C(Cc1ccc(F)cc1)N/N=C/c1ccc(-c2ccc(Cl)c(C(=O)O)c2)o1	23.2%	-1.9%	0.4%	-12.1%	11.5%	-3.4%
O=c1c2ccc([N+](=O)[O-])cc2ncn1CCOc1ccccc1	89.1µM*	-1.1%	6.5%	-17.8%	?	1.8%
CN(c1ccccc1)S(=O)(=O)c1ccc2[nH]c(=O)oc2c1	11.2µM*	0.0%	50.1µM*	31.6µM*	-28.0%	-28.4%
CN(C)c1cc(NC(=O)CNC(C)(C)C)c(O)c2c1C[C@@H]1C[C@H]3[C@H](N(C)C)C(=O)C(C(N)=O)=C(O)[C@@]3(O)C(=O)C1=C2O	·	6.31µM*	·	·	·	·
Cc1nnc2c3ccccc3nc(Nc3ccccc3C(=O)O)n12	-13.3%	?	-28.2%	79.4µM*	-10.8%	·
Cc1ccccc1CSCC(=O)NNC(=S)NCC1CCCO1 (stereo unspecified)	89.1µM*	19.2%	?	-10.9%	-32.9%	-2.9%
c1ccc(N2CCN(Cc3ccnc4ccccc34)CC2)cc1	?	17.3%	-11.8%	-18.0%	-14.7%	23.9%
CN(C)c1ccc(/C=C/c2ccnc3ccc4ccccc4c23)cc1	?	·	·	·	28.2µM*	·
O=C(Cc1ccc(-n2c(=O)c3ccccc3n(Cc3cccc([N+](=O)[O-])c3)c2=O)cc1)NCC1CCCO1 (stereo unspecified)	·	·	-2.0%	·	·	1.1%
O=C(OCc1nnc(-c2ccc([N+](=O)[O-])cc2)o1)C1CC(=O)N(CCc2ccccc2)C1 (stereo unspecified)	79.4µM*	13.4%	·	?	-14.2%	54.7%
Cn1nnc(NC(=S)NC(=O)/C=C/c2ccco2)n1	?	-14.7%	?	17.8µM*	?	-1.6%

Screening data deposited in PubChem BioAssay by National Center for Advancing Translational Sciences (NCATS).
